The values that follow come from PubChem BioAssay (NCI).

What all share (assay): NCI-60 one-dose screen, 48 h (100 = growth as untreated, 0 = no growth, -100 = all killed)
Common to all, as to details: 10 µM unless noted

Test [1] deals with NCI-H23 lung.
Test [2] has as its system NCI-H226 lung.
The subject of test [3] is NCI-H322M lung.
Test [4] deals with HOP-62 NSCLC.
In test [5] the test system is NCI-H460 lung.
For test [6], the system named is HOP-92 NSCLC.
The test system of test [7] is NCI-H522 lung.
Test [8] relates to A549/ATCC NSCLC.
For test [9], the system named is 786-0 renal.
Test [10] concerns COLO 205 colon.
In test [11] the test system is DU-145 prostate.
Test [12] deals with K-562 leukemia.
Test [13] relates to MALME-3M melanoma.
The subject of test [14] is MDA-MB-231 breast.
For test [15], the system named is RXF 393 renal.
For test [16], the system named is SF-268 CNS.
In test [17] the test system is SF-295 CNS.
In test [18] the test system is SF-539 CNS.
Test [19] has as its system UACC-257 melanoma.
In test [20] the test system is M14 melanoma.

Molecules are shown by their SMILES. This is part of a sample that, as a whole, favours compounds with a hit. Of some 83,000 tested, about 20% had one in any assay.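 For each line, cells grew in 96-well plates with the test compound present at a single concentration for 48 hours.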 Unmarked numbers belong to inactive results. The source made the active and inactive calls. Rule for the calls: active = growth percent below 10; inactive = the rest.

As for `Cc1[nH]c(C(=O)Nc2ccc(C(=O)NCC3CCNCC3)cc2OC(C)C)c(Cl)c1Cl`, the growth in test [1] was 83%; in [2] it was 83.6%; in test [3], 92.1%; in test [4], 86.4%; in test [5] it was 34.7%; in [6], 65.9%. Moreover, the growth in [7] was 90.7%; in test [8] it was 65.4%; in [9], 79.8%; in test [10], -13.3% (active); in [11], 80.2%; in [12], 10.6%. Also, the growth in test [13] is 80.1%; in [14], 72.3%; in [15], 71.3%; in test [16] it was 76.6%; in test [17] it was 73.5%; in test [18] it was 83.8%. Moreover, the growth was 101% in test [19] and 62.4% in test [20].
`CCN(CC)c1ccc(/C=N/NC(=O)c2ccc(S(N)(=O)=O)cc2)cc1`: the growth in [1] was 25.1%; in [2], 45.1%; in test [3] it was 28.1%; in test [4], 18.6%; in test [5], 7.17% (active); in [6], 72.3%. The growth in [7] is 18.7%; in test [8], 26.1%; in test [9] it was 9.66% (active); in test [10], 11.1%; in test [11], 34.7%; in test [12] it was 14.7%. The growth was 8.81% (active) in test [13]; 38.3% in test [14]; -6.07% (active) in [15]; 29.4% in test [16]; 16% in test [17]; 17% in [18]. In addition, the figures for the growth in test [19] and in test [20] were 2.22% (active) and -1.23% (active), respectively.
Consider `CN(C)c1ccc(/C=N/Nc2nc(N/N=C/c3ccc(N(C)C)cc3)nc(N3CCCCC3)n2)cc1`, for which the growth in test [1] was 96.7%; in [2] it was 102%; in [3] it was 100%; in test [4], 81.8%; in test [5] it was 70.9%; in test [6] it was 84%. In addition, the growth in [7] is 96.2%; in test [8] it was 78.5%; in test [9] it was 88.2%; in test [10], 83.5%; in test [11], 77.5%; in test [12] it was 3.08% (active). The growth in test [13] was -67.3% (active); in test [14], 68.6%; in test [15], 93.3%; in test [16], 105%; in [17], 107%; in [18] it was -12.3% (active). Also, the growth in test [19] is 104%; in [20] it was 72.8%.
For the compound `CN1CCN(Cc2ccc(NC(=O)c3cncc(C#Cc4cnc5ccc(OCC6COC6)nn45)c3)cc2C(F)(F)F)CC1`, the growth in test [1] is -58% (active); in test [2], -65.2% (active); in test [3] it was -36.5% (active); in test [4] it was -72.3% (active); in test [5], -81% (active); in test [6], -33.4% (active). In addition, the growth in test [7] is -70.7% (active); in [8] it was -68.7% (active); in test [9], -85.6% (active); in test [10] it was -76.3% (active); in test [11] it was -83.1% (active); in [12] it was 0.233% (active). Besides, the growth in test [13] is -88.2% (active); in test [14], -63% (active); in test [15], -78.5% (active); in [16], -70.2% (active); in test [17], -93.7% (active); in test [18] it was -88.2% (active). In addition, the figures for the growth in test [19] and in [20] were -51.6% (active) and -86.8% (active), respectively.
Turning to `Cc1ccc(C(=O)Nc2ccc(CNCCN3CCNCC3)c(C(F)(F)F)c2)cc1C#Cc1cnc2cccnn12`, the growth was 4.87% (active) in test [1]; 97.1% in test [2]; 55.3% in test [3]; -48.8% (active) in [4]; -44.9% (active) in test [5]; -28.2% (active) in test [6]. Also, the growth in test [7] is -33.9% (active); in test [8] it was 16%; in test [9], -70.2% (active); in test [10] it was -53.2% (active); in test [11] it was 6.09% (active); in test [12], -22.2% (active). For the same compound, the growth in [13] is -70.8% (active); in test [14] it was -75.6% (active); in test [15], -90.1% (active); in test [16], -14.2% (active); in test [17], -37.4% (active); in test [18], -83% (active). Also, the growth in test [19] is -6.59% (active); in [20] it was -64.6% (active).
As for `O=C(CCCCCCN1CC(=O)N2[C@@H](c3ccccc3Br)c3[nH]c4ccccc4c3C[C@H]2C1=O)NO`, the growth was 63.9% in test [1]; 99.7% in [2]; 66.1% in test [3]; 61.5% in [4]; 51.8% in test [5]; 29% in [6]. In addition, the growth in test [7] is -5.74% (active); in test [8], 88.4%; in test [9] it was 87.3%; in test [10], 42.8%; in [11], 62.7%; in test [12], 22.6%. For the same compound, the growth in test [13] is 14.4%; in test [14], 50%; in test [15], 43.1%; in test [16], 79.6%; in test [17] it was 55.3%; in test [18] it was 51%. The values for the growth in test [19] and in test [20] were 39.9% and 42.1%, respectively.
On to `Cc1ccccc1Nc1nc(SC(C)C)nc(-c2ccccc2)c1C#N`, for which the growth in test [1] was 31.7%; in test [2], 81.1%; in [3] it was 70%; in test [4], 37%; in test [5], 45.5%; in test [6], 64.5%. Besides, the growth in test [7] was 73%; in test [8] it was 102%; in test [9], 10.6%; in [10], 119%; in test [11] it was 76.6%; in test [12] it was 46.3%. The growth in [13] is 66.3%; in [14] it was 67.9%; in test [15], 28.1%; in test [16] it was 57%; in test [17], 23.8%; in [18], 28.1%. The values for the growth in test [19] and in [20] were 107% and 77.2%, respectively.
